ZTA DNA inh: counter-screen for EBNA-1 inhibitors: inhibitors of Epstein-Barr virus ZTA. inhibition, % at 11 µM. P03206. ZTA-DNA binding, fluorescence polarization. 0.15% of 320,000 active; in the data active means inhibition above about 33%
Target sequence (P03206 whole entry, looked up): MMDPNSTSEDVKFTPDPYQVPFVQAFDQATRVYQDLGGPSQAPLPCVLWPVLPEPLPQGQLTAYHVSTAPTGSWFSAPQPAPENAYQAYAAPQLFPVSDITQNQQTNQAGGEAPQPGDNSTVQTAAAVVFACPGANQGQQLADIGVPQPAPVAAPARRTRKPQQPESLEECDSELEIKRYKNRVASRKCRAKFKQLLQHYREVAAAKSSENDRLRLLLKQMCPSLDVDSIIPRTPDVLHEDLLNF
PAFAH2 FP inh: PAFAH2 (human) inhibition | Q99487 | recombinant PAFAH2, FP-rhodamine activity probe, fluorescence polarization | inhibition, % at 3.39 µM | 0.99% of 340,000 active | AID 492956;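 active means inhibition above the mean over all tested compounds plus 3 SD, cut at about 30% in these data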;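 further: inhibitors block probe labeling of enzyme so polarization drops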
EBNA-1 inhibitor: blocks EBNA-1 binding to DNA. EBNA-1 DNA binding, fluorescence polarization. inhibition, % at 14.8 µM. 0.34% of 300,000 active. AID 1950; in the data active means inhibition above about 28%
pPAFAH FP inh: pPAFAH (human) enzyme inhibition. 1.5% of 330,000 active. inhibition, % at 3.39 µM. recombinant pPAFAH, FP-rhodamine probe fluorescence polarization;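 active means inhibition above the mean inhibition across the screen plus 3 SD, cut at about 25% in these data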;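 further: inhibitors block binding of the rhodamine activity-based probe so polarization drops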
PAFAH1B3 inh: PAFAH1B3 (human) inhibition; inhibition, % at 3.39 µM; AID 492972; Q15102; 0.28% of 340,000 active; recombinant PAFAH1B3, FP-rhodamine probe, fluorescence polarization;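 active means inhibition above the screen-wide average of all tested compounds plus 3 SD, cut at about 25% in these data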
PAFAH1B2 FP inh: blocks human PAF acetylhydrolase 1b catalytic subunit 2; recombinant PAFAH1B2, FP-rhodamine activity probe, fluorescence polarization; 1.2% of 340,000 active; P68402; inhibition, % at 3.39 µM;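 active means inhibition above the mean of all tested compounds plus 3 SD, cut at about 24% in these data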
Target sequence (P68402 whole entry, looked up): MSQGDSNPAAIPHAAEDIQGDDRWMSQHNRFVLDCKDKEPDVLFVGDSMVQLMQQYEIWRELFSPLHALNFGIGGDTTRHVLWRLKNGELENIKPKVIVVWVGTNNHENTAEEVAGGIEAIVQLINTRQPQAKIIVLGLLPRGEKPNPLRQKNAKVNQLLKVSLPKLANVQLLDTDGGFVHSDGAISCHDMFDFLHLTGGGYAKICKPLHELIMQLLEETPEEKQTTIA
PAFAH1B3 conf FP: PAFAH1B3 (human) inhibition, confirmed; 30% of 390 active; inhibition, % at 3.39 µM; recombinant PAFAH1B3, FP-Rh activity-based probe, fluorescence polarization; shares compounds with PAFAH1B3 inh;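 active means average inhibition over triplicate runs above the hit cutoff set in the earlier primary screen, cut at about 25% in these data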
Numbers stand for hits; 0 = inactive; - = not tested or not shown. In the library only some 2.9% were active in any assay of this set; here they are far more common.

SMILES	ZTA DNA inh	PAFAH2 FP inh	EBNA-1 inhibitor	pPAFAH FP inh	PAFAH1B3 inh	PAFAH1B2 FP inh	PAFAH1B3 conf FP
CCN(CC)CCc1nc(-c2ccccc2)no1	0	0	0	0	29	0	34
CC(C)(C)NCC(O)COc1cccc2c1C[C@H](O)[C@H](O)C2 (some centres undefined)	0	0	0	0	33	0	0
Cc1cc(C(=O)NCC(c2cccs2)N2CCOCC2)ccc1[N+](=O)[O-] (centres undefined)	0	0	0	0	0	0	-
CCc1ccc2c(c1)C1(SC(NC(C)=O)=NN1C(C)=O)C(=O)N2CC (centres undefined)	0	0	0	0	0	0	-
O=C1C=C(O)c2[nH]c(=O)ccc2C1=O	-	0	-	-	53	0	0
Cc1ccc(C(=O)NC2(O)C(=O)c3ccccc3C2=O)cc1C	0	0	0	0	37	0	37
O=C(CN1CCCc2ccccc21)N/N=C/c1c(O)ccc2ccccc12	0	0	0	0	31	0	0
C=CCc1cccc(/C=N/NC(=O)CNc2cccc3ccccc23)c1O	0	0	0	0	26	0	0
O=C(CSc1ncc(S(=O)(=O)c2ccccc2)c(=O)[nH]1)Nc1ccccc1Cl	0	0	0	0	56	0	51
CCCC[n+]1c2ccccc2cc2ccccc21	0	0	0	0	27	0	35
CC(C)Cn1c(N)c(C(=O)NCC2CCCO2)c2nc3ccccc3nc21 (centres undefined)	0	0	0	0	32	0	0
CN(C)CCCNc1cc(O)c2ncccc2c1	-	0	-	0	29	0	0
CCOc1ccc(-n2nnnc2-c2nc3ccccc3s2)cc1	0	0	0	0	0	0	-
O=C(NCc1ccc(Cl)cc1)c1ccc(S(=O)(=O)N2CCCCC2)cc1	0	0	-	0	0	0	-
O=c1cc[nH]c2c1ccc1c(=O)cc[nH]c12	0	0	0	0	31	0	80
COCC(C)OC(=O)c1c(N)n(CC(C)C)c2nc3ccccc3nc12 (centres undefined)	0	0	0	0	35	0	0
O=C1CSC(=S)N1Cc1cccs1	-	0	-	-	0	0	-
COc1cc(C(=O)N/N=C/c2ccc3c(c2)c2ccccc2n3C)ccc1O	-	0	-	-	41	0	0
COc1ccccc1C/C(N)=N/OC(=O)c1ccc(C)c([N+](=O)[O-])c1	0	0	0	0	0	0	-
CCC(=O)/C=C1/Sc2ccc(OC)cc2N1CCO	0	0	0	0	0	0	-
O=C(O)[C@@H]1[C@H]2C[C@H]3c4[nH]c5ccccc5c4CCN3C[C@@H]2CC[C@@H]1O	0	0	0	0	28	0	0
CCOC(=O)c1c(C)oc2c1c(C=NCC1CCCO1)c(O)c1ccccc12 (centres undefined)	-	0	-	-	0	0	-
Cc1ccc(-c2[nH]c3cc(C(N)=O)ccc3c(=O)c2O)cc1	0	0	0	0	29	0	0
COc1ccc2c3c(cccc13)N(C)N=C2C	0	0	0	0	27	0	0
CN(CC(=O)Nc1n[nH]c(=S)s1)S(=O)(=O)c1cccc2cccnc12	0	0	0	0	0	0	-
SMILES	ZTA DNA inh	PAFAH2 FP inh	EBNA-1 inhibitor	pPAFAH FP inh	PAFAH1B3 inh	PAFAH1B2 FP inh	PAFAH1B3 conf FP
CCN(CC)c1ccc(/C=C(\C#N)C(N)=O)cc1	-	0	-	-	0	0	-
COc1cccc(-c2nc(CS(=O)(=O)CC(=O)Nc3c(C)cccc3C)c(C)o2)c1	0	0	0	0	0	0	-
O=C1C(N2CCOCC2)=C(n2nnc3ccccc32)C(=O)c2ccccc21	0	0	0	0	51	0	34
O=C(CCN1C(=O)/C(=C/c2ccccc2Cl)SC1=S)NNC(=O)c1cccnc1	0	0	0	0	0	0	-
CCCNC(=O)c1ccc2c(=O)c(O)c(-c3ccc(C)cc3)[nH]c2c1	0	0	0	0	27	0	0
C/C=C\C(=O)Nc1cccc(C2=NOC3(C2)C[C@@H](C(N)=O)N(C(=O)c2ccc(OC)cc2)C3)c1 (some centres undefined)	0	-	0	0	-	-	-
Cc1ccc2c(C)nc(N/C(N)=N/S(=O)(=O)c3ccccc3)nc2c1	0	0	0	0	0	0	-
COCC(C)n1c(SCC(=O)NC(=O)NCc2ccccc2)nc2ccccc2c1=O (centres undefined)	-	0	-	0	0	0	-
O=C(CCl)Nc1c(C(=O)Nc2ccc3c(c2)OCCO3)oc2ccccc12	0	0	0	0	26	0	30
Cc1ccc(C(=O)N[C@@H](Cc2ccccc2)C(=O)N2CCC3(CC2)NCCc2[nH]cnc23)cc1C	0	0	0	0	0	0	-
Cc1cccc(NCc2cccc3ccccc23)n1	0	0	0	0	0	0	-
Cc1cccc(C(=O)Oc2ccc(/C=N/NC(=O)c3cc(O)cc(O)c3)cc2)c1	-	0	-	-	26	0	0
Cc1cccc(NC(=O)c2ccc(NS(=O)(=O)c3c(C)noc3C)cc2)c1	0	0	0	0	0	0	-
Oc1ccc(Oc2ccc(Oc3ccc(O)cc3)cc2)cc1	0	0	0	0	0	0	-
Cc1ccc(-n2[nH]c(C)c(/C=N/NC(=O)c3ccc(O)cc3O)c2=O)cc1	0	0	0	0	27	0	0
CCCCn1c(N)c(N(CCC(C)C)C(=O)COC(=O)c2ccc([N+](=O)[O-])s2)c(=O)[nH]c1=O	-	0	-	0	30	0	0
N=C1/C(=C/c2ccc(-c3cccc(C(=O)O)c3)o2)C(=O)N=C2SC(CC(=O)N3CCOCC3)=NN12	0	0	0	0	30	0	0
N#Cc1cc2ccc(N3CCOCC3)cc2cc1C#N	0	0	0	0	60	0	0
CCOC(=O)c1c(C)oc2c1c(C=NCc1ccccn1)c(O)c1ccccc12	-	0	-	-	56	0	0
O=C1NC(=O)C2(CCCCC2C2CCCCC2)N1 (centres undefined)	-	0	-	-	0	0	-
O=c1cc(CCl)nc2sc3ccccc3n12	0	0	0	0	60	0	73
COCCNC(=O)/C(C#N)=C/c1ccc(OC(=O)c2cccs2)c(OC)c1	-	0	-	-	26	0	0
Cc1ccc(S(=O)(=O)N2CCN(C(=O)COc3ccc(-c4nnco4)cc3)CC2)cc1	0	0	0	0	0	0	-
CC(NC(=O)[C@H](C)N1C(=O)N2CCc3c([nH]c4ccccc34)[C@@]2(C)C1=O)c1ccccc1 (some centres undefined)	0	0	0	0	0	0	-
CCNCc1ccccc1OCc1ccccc1	0	0	0	0	0	0	-
CC(=O)N1CCn2c3c(c(=O)c4cc(C)ccc42)CCC31 (centres undefined)	0	0	0	0	41	0	0
N#CC1=C(N)Oc2cc(N)ccc2C1c1ccc(F)cc1 (centres undefined)	0	0	0	0	0	0	-
O=C(NN=C1CCCC1)c1ccc(O)cc1O	0	0	0	0	0	0	-

Screening data as filed in PubChem BioAssay.
